An excerpt weighted towards active compounds, which were near 9.4% of everything screened.
ELG1 repair inh: ELG1-dependent DNA repair inhibition. HEK293T ELG1-luciferase reporter, luminescence, 16 h; DNA damage induced by 5-fluorouridine. Potency, µM (series often up to 46.1 µM), without a hit: at the highest dose activity change, negative = inhibition, actives largely listed as inhibitors. hit rate 2.3% among 330,000; also: % is scaled to controls: 0 for no effect and ±100 for the full control effect; nearly all actives have a fitted effect of over 55% in size
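Overnight (16 hr) co-exposure of 2,000 cells/well to 5-fluorouridine and compound at 37 °C preceded detection. Luciferase was quantified via ONE-Glo luminescence; loss of signal denotes inhibition.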
Rab9 prom act: activates the Rab9 promoter; Huh7 Rab9 promoter-luciferase reporter, luminescence, 24 h; Potency, µM (top dose mostly 9.22 µM), for inactives: at the highest dose activation, negative = inhibition, actives largely listed as activators; hit rate 2.8% among 320,000; also: % of control where 0% means no effect; nearly all actives have a fitted effect of over 60% in size
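Cells were plated at 1500 per well in reduced-serum medium with 10% FBS and left 2 h. Compound in DMSO was then added for 24 h at 37 °C. Reporter signal was read by luminescence after 10 min with luciferase detection reagent.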
FLuc counter: firefly luciferase modulation, counter-screen for miR-21 project | P08659 | purified FLuc, Km substrates, luminescence inhibition | Potency, µM (highest dose often 57.5 µM), without a hit: at the top dose activity change, negative = inhibition, most hits filed as inhibitors | hit rate 6.9% among 360,000;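 also: plate controls were vehicle for no effect and reference inhibitor for full effect; nearly all actives have a fitted effect of over 55% in size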
Target sequence (P08659 whole entry, looked up): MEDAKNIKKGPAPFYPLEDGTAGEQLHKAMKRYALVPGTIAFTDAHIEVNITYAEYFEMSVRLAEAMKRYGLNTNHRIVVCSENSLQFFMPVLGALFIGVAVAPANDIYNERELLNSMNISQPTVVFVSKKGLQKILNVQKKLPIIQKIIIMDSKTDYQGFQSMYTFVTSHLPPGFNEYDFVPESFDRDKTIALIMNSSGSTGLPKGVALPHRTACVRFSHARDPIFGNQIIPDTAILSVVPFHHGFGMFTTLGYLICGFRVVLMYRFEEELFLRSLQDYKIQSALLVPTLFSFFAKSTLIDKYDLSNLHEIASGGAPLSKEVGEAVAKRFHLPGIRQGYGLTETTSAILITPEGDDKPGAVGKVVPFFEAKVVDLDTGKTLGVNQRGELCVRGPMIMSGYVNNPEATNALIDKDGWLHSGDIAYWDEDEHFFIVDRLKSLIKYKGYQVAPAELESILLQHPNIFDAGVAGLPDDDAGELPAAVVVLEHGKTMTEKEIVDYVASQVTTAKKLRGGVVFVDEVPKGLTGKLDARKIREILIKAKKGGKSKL
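Purified P. pyralis luciferase (10nM final) with 10uM D-luciferin and 10uM ATP (Km levels) in 50mM Tris acetate pH 7.5, 10mM Mg acetate, 0.01% Tween-20, 0.05% BSA; qHTS 6-point titration, ~60 µM downward; luminescence read.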
SMN2 splice up: increases expression of the SMN2 splice variant; hit rate 2.8% among 210,000; HEK293 SMN2-luciferase splicing reporter, luminescence, 30-36 h; Potency, µM (top dose mostly 46.1 µM), inactives show at the top dose activity change, positive = activation, hits mostly activators; also: % of control where 0% means no effect; nearly all actives have a fitted effect of over 55% in size
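HEK293 cells carry an SMN2 […]–luciferase reporter in which exon 7 inclusion puts luciferase in frame. Cells were plated 10-12 h before compound addition, then incubated 30-36 h at 37C. ONE-Glo luminescence was read; sodium butyrate at 4.5 mM final served as control.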
ELG1 genotoxic: genotoxicity induction in ELG1-luciferase HEK293T cells; HEK293T ELG1-luciferase reporter, luminescence, 16 h; Potency, µM (top dose mostly 46 µM), for inactives: at the highest dose activity change, positive = activation, usual class: activators; hit rate 1.3% among 330,000; AID 504466; also: % of control where 0% means no effect; nearly all actives have a fitted effect of over 60% in size
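Quantitative HTS format in 1536-well plates. HEK293T ELG1-luciferase reporter cells receive test compound and are incubated 16 hr at 37 °C, 5% CO2; ONE-Glo added, 30 min room temperature, then luminescence read.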
NPC1 prom act: activators of NPC1 promoter. Huh7 NPC1 promoter luciferase reporter, 24 h. Potency, µM (top dose mostly 9.22 µM), inactives show top-dose activation, usual class: activators. hit rate 2.4% among 320,000; also: % of control where 0% means no effect; nearly all actives have a fitted effect of over 60% in size
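Stably transfected Huh7 (NPC1 promoter→luciferase), 1500 cells/well in Opti-MEM + 10% FBS, 2 h settle, then compound 24 h at 37 °C. Luminescence after 10 min with Amplite reagent.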
Starred values were filed as active, the others as inactive. Calls follow the shape of the dose curve; as a rule, active = well fitted curve in the direction sought with a large enough effect; inconclusive = small, poorly fitted or top-dose-only effect, or another doubt; inactive = no such curve, though single readings can be large; an effect the other way counts as inactive or inconclusive. Potency is read from the fitted curve at half-maximal effect.

COc1ccccc1N1CCN(C(=O)Cn2ncc3c2-c2cc(C)ccc2OC3)CC1 was read as FLuc counter 0.5% and SMN2 splice up -5.2%.
O=C(c1noc2c1CCCC2)N1CCC(CO)(Cc2ccccc2Cl)CC1 was read as ELG1 repair inh 20.6µM*, Rab9 prom act -0.5%, FLuc counter 0.5%, ELG1 genotoxic -9.2% and NPC1 prom act -8.9%.
`CCc1ccc(OCc2ccc(C(=O)O)o2)cc1` gave ELG1 repair inh inconclusive, Rab9 prom act inconclusive, FLuc counter 2.13µM*, ELG1 genotoxic inconclusive and NPC1 prom act inconclusive.
COc1ccccc1NC(=O)CSc1oc(-c2cccs2)nc1S(=O)(=O)c1ccccc1 was read as FLuc counter 2.2% and SMN2 splice up -2.3%.
Screening COc1ccc2c(C)c(CCC(=O)NCc3cccc(Cl)c3)c(=O)oc2c1 returned FLuc counter -1.8% and SMN2 splice up -0.6%.
O=C(NN=Cc1ccc(OC(F)F)cc1)c1ccc(NS(=O)(=O)c2cccs2)cc1 was read as ELG1 repair inh 19.1% and ELG1 genotoxic 8.9%.
For N/C(=N\OC(=O)c1cccc(F)c1)c1ccccn1 the results were ELG1 repair inh inconclusive, Rab9 prom act 1.58µM*, FLuc counter 1.07µM*, ELG1 genotoxic inconclusive and NPC1 prom act 3.55µM*.
CC(C)c1ccc(/C=N/NC(=O)C2CCCC2)cc1 was read as ELG1 repair inh inconclusive, Rab9 prom act 2.51µM*, FLuc counter 12µM*, ELG1 genotoxic 5.8µM* and NPC1 prom act 2µM*.
C(=N\Nc1nc(Nc2ccccc2)nc(Nc2ccccc2)n1)/c1cccnc1 was read as ELG1 repair inh 6.51µM*, Rab9 prom act 3.6%, FLuc counter inconclusive, SMN2 splice up 3.1%, ELG1 genotoxic -5.7% and NPC1 prom act 2.9%.
Screening Cn1cc([N+](=O)[O-])c(C(=O)Nc2ccc(-c3nc4ccccc4[nH]3)cc2)n1 returned ELG1 repair inh inconclusive, Rab9 prom act inconclusive, FLuc counter 2.69µM*, SMN2 splice up 8.91µM*, ELG1 genotoxic inconclusive and NPC1 prom act inconclusive.
For CNC(=S)Nc1cccc(C(C)=O)c1 the results were ELG1 repair inh -6.9%, Rab9 prom act -6.5%, FLuc counter -1.8%, SMN2 splice up 24.1%, ELG1 genotoxic 0.2% and NPC1 prom act 1.1%.
C=CCn1cc(C(=O)NCC2CCCO2)c(=O)c2cc(S(=O)(=O)N3CCCCCC3)ccc21 (stereo not drawn) was read as ELG1 repair inh 10.3µM*, Rab9 prom act 1.5%, FLuc counter 1.0%, SMN2 splice up -14.8%, ELG1 genotoxic -1.4% and NPC1 prom act -3.5%.
`Cc1nc(N/N=C\c2ccc3c(c2)OCO3)sc1C` gave ELG1 repair inh inconclusive, Rab9 prom act 0.316µM*, FLuc counter 1.9µM*, ELG1 genotoxic inconclusive and NPC1 prom act 1.58µM*.
For Oc1c(-c2cc(-c3ccco3)[nH]n2)ccc2ccccc12 the results were ELG1 repair inh inconclusive, Rab9 prom act 3.16µM*, FLuc counter inconclusive, SMN2 splice up 14.1µM*, ELG1 genotoxic inconclusive and NPC1 prom act 3.16µM*.
Screening Clc1nc(-c2ccccn2)nc2scc(-c3ccccc3)c12 returned ELG1 repair inh inconclusive, Rab9 prom act 4.47µM*, FLuc counter 0.379µM*, SMN2 splice up 5.62µM*, ELG1 genotoxic inconclusive and NPC1 prom act inconclusive.
`Cc1ccc2c(nc3s/c(=C\c4ccc(-c5ccccc5C(=O)O)o4)c(=O)n32)c1C` gave ELG1 repair inh 25.8%, Rab9 prom act -1.1%, FLuc counter 5.36µM*, ELG1 genotoxic 0.3% and NPC1 prom act 1.5%.
Screening COc1nc(Nc2ccc(OC)c(Cl)c2)nc(OC)n1 returned ELG1 repair inh 14.6%, Rab9 prom act 4.0%, FLuc counter -15.3%, SMN2 splice up -3.4%, ELG1 genotoxic 19.9% and NPC1 prom act 9.1%.
`Cc1ccc(-c2csc(=Nc3cccnc3)n2CCCN2CCCC2=O)cc1C` gave ELG1 repair inh inconclusive, Rab9 prom act -5.7%, FLuc counter -0.6%, SMN2 splice up 16.8%, ELG1 genotoxic 0.2% and NPC1 prom act 0.1%.
Screening O=C(COC(=O)c1ccc(O)cc1O)c1ccc(Cl)cc1 returned ELG1 repair inh inconclusive, Rab9 prom act -0.1%, FLuc counter 16.9µM*, ELG1 genotoxic 12.5% and NPC1 prom act 12.6%.
Screening Brc1ccc(/C=C/C=N/Nc2nc3ccccc3s2)cc1 returned ELG1 repair inh inconclusive, FLuc counter 9.53µM*, SMN2 splice up -17.6%, ELG1 genotoxic 2.1% and NPC1 prom act inconclusive.
`O=C(COc1ccc(Cl)cc1)NCCc1csc(-c2ccc(C(F)(F)F)cc2)n1` gave FLuc counter 4.2%.
Cc1cccc(NC(=O)Cc2ccc(-c3ccccc3)cc2)n1 was read as ELG1 repair inh -1.0%, Rab9 prom act 2.6%, FLuc counter inconclusive, ELG1 genotoxic -4.7% and NPC1 prom act -1.7%.
For O=C(CSc1nnc(-c2cccnc2)s1)Nc1ccnc2ccccc12 the results were ELG1 repair inh 11.6µM*, Rab9 prom act -34.3%, FLuc counter -5.3%, SMN2 splice up -69.8%, ELG1 genotoxic -3.6% and NPC1 prom act -23.4%.
Screening Cc1cc(C(=O)COC(=O)c2ccc(O)cc2O)c(C)n1-c1ccccc1 returned ELG1 repair inh inconclusive, Rab9 prom act inconclusive, FLuc counter 2.13µM*, ELG1 genotoxic inconclusive and NPC1 prom act inconclusive.
`Nc1ccccc1Nc1cc(-c2ccccc2)nn1-c1ccccc1` gave ELG1 repair inh inconclusive, Rab9 prom act 15.9%, FLuc counter 16.9µM*, SMN2 splice up 11.8%, ELG1 genotoxic 7.7% and NPC1 prom act 10.4%.
Screening COc1ccc(S(=O)(=O)N(Cc2nc(-c3cccc(C)c3)no2)C2CCCCC2)cc1 returned FLuc counter -1.8% and SMN2 splice up -17.1%.
`Cc1nnc(NCc2ccccc2)c2c1nnn2Cc1ccccc1Cl` gave FLuc counter -0.7% and SMN2 splice up 7.3%.
Screening Cc1ccc(NC(=O)C2CCCN(S(=O)(=O)c3cccs3)C2)c(C)c1 (stereo not drawn) returned FLuc counter -16.2%.

Screening data from PubChem.
